High-throughput results: PubChem BioAssay, National Center for Advancing Translational Sciences (NCATS)
Hits are enriched below; roughly 12% of the tested compounds scored in any of these assays.
Pf growth 96h = P. falciparum growth inhibition at 96 hour, primary screen for plastid delayed-death inhibitors; P. falciparum luciferase reporter growth, 96 h; Potency, µM (series often up to 28.7 µM), actives largely listed as inhibitors; 320,000 compounds, 6.9% hits
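P. falciparum expressing integrated firefly luciferase grown in erythrocytes (2% hematocrit, 0.05% parasitemia final) with compounds for 96 hours at 37 C, 5% CO2. Growth inhibition read as loss of luminescence after adding luciferase detection reagent.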
Pf growth 48h = inhibits P. falciparum growth in the first generation, 48 h; 310,000 compounds, 5.9% hits; Potency, µM (series often up to 28.7 µM), actives largely listed as inhibitors; P. falciparum luciferase growth in erythrocytes, 48 h
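Firefly luciferase activity from engineered P. falciparum reports growth; inhibitors lower the luminescent signal. Cultures contained 2% hematocrit erythrocytes at 0.1% final parasitemia.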
AMA1 RON2 block = AMA1-RON2 (P. falciparum) interaction inhibition | Potency, µM (series often up to 58.2 µM), usual class: inhibitors | AlphaScreen AMA1-biotinylated RON2 peptide binding | 360,000 compounds, 0.2% hits | AID 720542; also: nearly all actives have a fitted effect of over 45% in size
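AMA1 (3D7) with his tag at 25 nM final met compounds first, then biotinylated RON2 peptide at 25 nM; detection used donor plus acceptor beads, 10 µg/mL apiece, read by AlphaScreen after 30 min at room temperature.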
NS1 inh = influenza NS1 inhibition. Potency, µM (top dose mostly 46.1 µM). 270,000 compounds, 0.4% hits; calls by dose curve; also: actives are rising curves; nearly all actives have a fitted effect of over 50% in size
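Compounds were scored for reversing the slow growth caused by influenza A NS1 in S. cerevisiae, measured by optical density at 600 nm. Assay medium contained 2% galactose at pH 6.0; NS1-free yeast of the same strain were the positive control.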
SARS PLpro yeast = inhibitors of SARS-CoV papain-like protease in yeast | Potency, µM (top dose mostly 32.9 µM), usual class: activators | 330,000 compounds, 0.19% hits | S. cerevisiae expressing SARS-CoV PLpro, growth rescue; calls by dose curve; also: nearly all actives have a fitted effect of over 55% in size
HCV inhibitor = blocks hepatitis C virus | Huh7.5.1 HCVcc-Cre infection, luciferase reporter, 44 h | Potency, µM (titrated, usually from 41.8 µM), hits mostly inhibitors | 340,000 compounds, 3.4% hits
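Compounds are dispensed onto cells plated 4 h earlier at 1,000 per well, with HCVcc-Cre virus (about 0.5 moi) added next. Following 44 h of culture, luminescent signal is measured for 15 sec after 15 min with substrate at room temperature.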
Hits are given with their value; i = inactive; ? = inconclusive; nt = no result given; [ ] = remark or other dose. Unless noted, calls follow the shape of the dose curve; as a rule, active = well fitted curve in the direction sought with a large enough effect; inconclusive = small, poorly fitted or top-dose-only effect, or another doubt; inactive = no such curve, though single readings can be large; an effect the other way counts as inactive or inconclusive.

SMILES | Pf growth 96h | Pf growth 48h | AMA1 RON2 block | NS1 inh | SARS PLpro yeast | HCV inhibitor
Nc1ccc2cc3[nH]c4cc(N)ccc4c3nc2c1 | nt | nt | i | nt | nt | 1.6µM
Oc1cc2c(cc1O)[C@H]1c3ccc(O)c(O)c3OC[C@@]1(O)C2 | 6.6µM | 3.7µM | 32µM | nt | i | ?
CC(=O)N1c2ccc(S(=O)(=O)N3CCCC(C(=O)N4CCCC(C)C4)C3)cc2CC1C (stereo unspecified) | ? | ? | i | i | i | ?
CC(C)(C)c1ccc(C(=O)Nc2ccc(O)c3c(=O)cc(-c4ccccc4Cl)oc23)cc1 | ? | ? | i | i | i | i
Cc1ccc(-c2nc(CN(Cc3cnn(C)c3)C(C)C)c(C)o2)o1 | 7.4µM | i | i | i | i | i
CCNC(=O)N(C)C[C@H]1N[C@@](CC)(C(=O)OC)[C@H]2C(=O)N(Cc3ccccc3)C(=O)[C@@H]12 | nt | nt | i | nt | i | i
CC(=O)N(c1ccc2oc(=O)sc2c1)S(=O)(=O)c1ccccc1 | i | i | i | i | i | i
Cc1ccc(S(=O)(=O)N2CCCCC2)cc1NC(=O)c1ccc(Br)o1 | ? | 7.4µM | i | nt | i | i
Cc1ccc(C(=O)C[n+]2cc(Br)cc(Br)c2)cc1[N+](=O)[O-] | ? | 9.3µM | i[2.32 µM] | ? | i | ?
CCOC(=O)Cn1c(CN2CCN(C(c3ccccc3)c3ccccc3)CC2)nc2c1c(=O)n(C)c(=O)n2C | 1.9µM | 4.1µM | i | i | i | ?
COc1ccc(S(=O)(=O)NCc2ccco2)cc1-c1nnc2c3ccccc3c(C)nn12 | ? | 12µM | i | i | i | i
CCO/C(C)=C1/SC(=S)NC1=O | i | i | i | i | i | ?
Cc1ccc(C2=NC(C)(C)N=C2SCC(=O)Nc2ccc(Cl)cc2)cc1 | 4.1µM | nt | i | i | i | ?
O=C(C1CCCN1C(=O)c1cccs1)N1CCN(S(=O)(=O)c2ccc(F)cc2)CC1 (stereo unspecified) | i | ? | i | nt | i | i
CSCCC(C(=O)Nc1c(C)cccc1C)N1CCN(c2ccc(F)cc2)CC1 (stereo unspecified) | nt | nt | i | nt | nt | nt
O=C(NCc1ccccc1OC(F)(F)F)C1CCC(=O)N(C2CC2)C1 (stereo unspecified) | 11.7µM | i | i | i | i | i
COc1ccc(C(=O)N(Cc2cccs2)C2CCS(=O)(=O)C2)cc1 (stereo unspecified) | ? | i | i | i | i | i
Cc1ccc(S(=O)(=O)NCC(=O)N(CC(=O)NC2CCCC2)c2ccc3c(c2)OCCO3)cc1 | i | ? | i | i | i | i
COc1cc2c(cc1OC)C(c1cc3cc(C)ccc3[nH]c1=O)N(C(=O)c1ccco1)CC2 (stereo unspecified) | i | ? | i | i | i | i
O=C1/C(=C/c2cccnc2)Sc2ccccc21 | 7.4µM | ? | i | i | i | i
COc1cccc2cc(C(N)=O)oc12 | i[5.75 µM] | i | i | i | i | i
CN(C)c1ccc(/C=N/NC(=S)NCc2ccccc2)cc1 | 12µM | ? | ? | i | i | i
COc1cccc(NC(=O)c2ccc(NS(=O)(=O)c3cccs3)cc2)c1 | i | i | i | nt | i | i
CSc1c(CC(=O)Nc2ccc(F)cc2)n(Cc2ccccc2)c2ccccc12 | 13.1µM | 7.38µM | i | i | i | i
COc1ccc(-c2noc(CCCC(=O)O)n2)cc1 | nt | ? | ? | i | i | i
SMILES | Pf growth 96h | Pf growth 48h | AMA1 RON2 block | NS1 inh | SARS PLpro yeast | HCV inhibitor
COc1cc2[nH]c(=O)n(CCCC(=O)NCCc3ccccc3)c(=O)c2cc1OC | 5.2µM | ? | i | i | i | ?
CCCn1c(-c2nonc2N)nc2ccccc21 | i | i | i | i | i | i
COc1cccc(C2=NOC(C(=O)NCCN3CCOCC3)C2)c1 (stereo unspecified) | 8.3µM | ? | i | i | i | i
CCc1cc(C(=O)Nc2ccc(S(=O)(=O)NC3=NCCCCC3)cc2)sc1C | 4.1µM | ? | i | nt | i | ?
COc1ccc(-n2c(SCC(=O)N3CCOCC3)nc(O)cc2=O)cc1 | 5.9µM | i | i | i | i | i
O=C(Nc1ccccc1)c1cccc(C(F)(F)F)c1 | i | i | i | i | i | i
